The results in this text go back to PubChem BioAssay (NCATS).

Records with an inconclusive call do not appear. The source made the active and inactive calls. Calls follow the shape of the dose curve; as a rule, active = well fitted curve in the direction sought with a large enough effect; inconclusive = small, poorly fitted or top-dose-only effect, or another doubt; inactive = no such curve, though single readings can be large; an effect the other way counts as inactive or inconclusive.

Test [1] can be described thus: qHTS of pediatric cancer cell lines to identify multiple opportunities for drug repurposing: Confirmatory screen for Rh41 cells (AID 1347123).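 Also: 48 h compound exposure; nearly all actives have a fitted effect of over 60% in size.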 Also: potency is read from the fitted curve at half-maximal effect. Put shortly:
(§1)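 Cells (500-1,000/well) in growth media were settled 5 h at 37 degrees C, then given compounds for 48 h. Viability was read as CellTiter-Glo luminescence. Primary runs used MIPE at 11 points (0.78 nM-46 µM) and NPC at 8 points (0.59 nM-46 µM); follow-ups used 11 points.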
In general terms: Quantitative high-throughput screening tests each substance at several concentrations.

The nature of test [2]: qHTS of pediatric cancer cell lines to identify multiple opportunities for drug repurposing: Confirmatory screen for RD cells (AID 1347124).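 Also: cells exposed to compound for 48 h before viability readout; nearly all actives have a fitted effect of over 65% in size.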 Also: potency is read from the fitted curve at half-maximal effect. Put shortly: as §1
Test [3] can be described thus: qHTS of pediatric cancer cell lines to identify multiple opportunities for drug repurposing: Confirmatory screen for Rh18 cells (AID 1347125). Also: nearly all actives have a fitted effect of over 55% in size. Also: potency is read from the fitted curve at half-maximal effect. Put shortly:
as §1

Test [4] can be described thus: qHTS of pediatric cancer cell lines to identify multiple opportunities for drug repurposing: Confirmatory screen for Rh30 cells (AID 1347126). Also: nearly all actives have a fitted effect of over 55% in size. Also: potency is read from the fitted curve at half-maximal effect. Put shortly:
as §1

Test [5] in a line: qHTS of pediatric cancer cell lines to identify multiple opportunities for drug repurposing: Confirmatory screen for OHS-50 cells (AID 1347128).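 Also: compound exposure lasted 48 h at 37 degrees C; nearly all actives have a fitted effect of over 55% in size.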 Also: potency is read from the fitted curve at half-maximal effect. In a few lines: as §1
The nature of test [6]: qHTS of pediatric cancer cell lines to identify multiple opportunities for drug repurposing: Confirmatory screen for SK-N-SH cells (AID 1347129).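 Also: cells exposed to compound for 48 h before viability read; nearly all actives have a fitted effect of over 60% in size.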 Also: potency is read from the fitted curve at half-maximal effect. Put shortly: as §1
Test [7] relates to Zika virus NS2B-NS3 protease. Kind of test: Primary screen GU AMC qHTS for Zika virus inhibitors (AID 1347154). Also: nearly all actives have a fitted effect of over 70% in size. Put shortly: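 Unlinked Zika NS2B hydrophilic domain/NS3 protease domain noncovalent complex (25 nM final) in 10 mM Tris-HCl pH 8.0, 0.01% Tween 20, with AMC peptide substrate. Fluorescence (ex 340, em 450 nm) change over 15 min, room temperature; percent inhibition fitted to 4-parameter Hill equation.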

For test [8], the system named is Zika virus NS2B-NS3 protease (unlinked complex). Description: Primary screen GU Rhodamine qHTS for Zika virus inhibitors: Unlinked NS2B-NS3 protease assay (AID 1347159). Also: nearly all actives have a fitted effect of over 60% in size. In a few lines: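 Unlinked NS2B/NS3, 25 nM; Rhod110 peptide, 1.5 microM; compounds, up to 114 microM. Reaction run 15 min at RT in 10 mM Tris-HCl pH 8.0, 0.01% Tween 20; kinetic fluorescence change fitted with a 4-parameter Hill model.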

Test [9] relates to Zika virus NS2B-NS3 protease (linked construct). Kind of test: Primary screen NINDS Rhodamine qHTS for Zika virus inhibitors (AID 1347160). Also: nearly all actives have a fitted effect of over 55% in size. In a few lines: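 Single-chain NS2B-NS3 protease, 25 nM, pH 8.0; compounds preincubated 15 min. Activity: Rhodamine110 release from 1.5 microM substrate over 15 min, room temperature, data fitted to 4-parameter Hill.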
For test [10], the target named is N-terminal Xaa-Pro-Lys N-methyltransferase 1 (Homo sapiens) (UniProt Q9BV86). Kind of test: qHTS Assay for Inhibitors of N-terminal methyltransferase 1 (NTMT1): LOPAC validation of the NTMT1 SAHH-coupled ThioGlo3 Assay (AID 1347143).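 Also: SAH from peptide methylation measured as thiol fluorescence via SAHH coupling and ThioGlo3; potency is read from the fitted curve at half-maximal effect; nearly all actives have a fitted effect of over 70% in size.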 Put shortly:
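In this qHTS pilot against the LOPAC set, 125nM NTMT1 met compounds tested at multiple concentrations, and fluorescence was normalized to background.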

For test [11], the target named is Lysine-specific demethylase 5B (Homo sapiens) (UniProt Q9UGL1). Description: Optimization screen for KDM5B Histone Demethylases FDH coupled qHTS against the LOPAC library (AID 1347166). In a few lines:
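KDM5BDeltaAP (200nM final) in 50mM HEPES pH 7.5, 0.01% Tween-20 was preincubated with compound for 10 min at room temperature. A substrate mix of 12.5uM H3K4Me3, 25uM a-ketoglutarate, ascorbate, Fe2+, NAD+ and formaldehyde dehydrogenase was then added. NADH fluorescence (340/450 nm) was read initially and after 30 min.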

Sequence of Lysine-specific demethylase 5B (Homo sapiens) (Q9UGL1 whole entry, looked up): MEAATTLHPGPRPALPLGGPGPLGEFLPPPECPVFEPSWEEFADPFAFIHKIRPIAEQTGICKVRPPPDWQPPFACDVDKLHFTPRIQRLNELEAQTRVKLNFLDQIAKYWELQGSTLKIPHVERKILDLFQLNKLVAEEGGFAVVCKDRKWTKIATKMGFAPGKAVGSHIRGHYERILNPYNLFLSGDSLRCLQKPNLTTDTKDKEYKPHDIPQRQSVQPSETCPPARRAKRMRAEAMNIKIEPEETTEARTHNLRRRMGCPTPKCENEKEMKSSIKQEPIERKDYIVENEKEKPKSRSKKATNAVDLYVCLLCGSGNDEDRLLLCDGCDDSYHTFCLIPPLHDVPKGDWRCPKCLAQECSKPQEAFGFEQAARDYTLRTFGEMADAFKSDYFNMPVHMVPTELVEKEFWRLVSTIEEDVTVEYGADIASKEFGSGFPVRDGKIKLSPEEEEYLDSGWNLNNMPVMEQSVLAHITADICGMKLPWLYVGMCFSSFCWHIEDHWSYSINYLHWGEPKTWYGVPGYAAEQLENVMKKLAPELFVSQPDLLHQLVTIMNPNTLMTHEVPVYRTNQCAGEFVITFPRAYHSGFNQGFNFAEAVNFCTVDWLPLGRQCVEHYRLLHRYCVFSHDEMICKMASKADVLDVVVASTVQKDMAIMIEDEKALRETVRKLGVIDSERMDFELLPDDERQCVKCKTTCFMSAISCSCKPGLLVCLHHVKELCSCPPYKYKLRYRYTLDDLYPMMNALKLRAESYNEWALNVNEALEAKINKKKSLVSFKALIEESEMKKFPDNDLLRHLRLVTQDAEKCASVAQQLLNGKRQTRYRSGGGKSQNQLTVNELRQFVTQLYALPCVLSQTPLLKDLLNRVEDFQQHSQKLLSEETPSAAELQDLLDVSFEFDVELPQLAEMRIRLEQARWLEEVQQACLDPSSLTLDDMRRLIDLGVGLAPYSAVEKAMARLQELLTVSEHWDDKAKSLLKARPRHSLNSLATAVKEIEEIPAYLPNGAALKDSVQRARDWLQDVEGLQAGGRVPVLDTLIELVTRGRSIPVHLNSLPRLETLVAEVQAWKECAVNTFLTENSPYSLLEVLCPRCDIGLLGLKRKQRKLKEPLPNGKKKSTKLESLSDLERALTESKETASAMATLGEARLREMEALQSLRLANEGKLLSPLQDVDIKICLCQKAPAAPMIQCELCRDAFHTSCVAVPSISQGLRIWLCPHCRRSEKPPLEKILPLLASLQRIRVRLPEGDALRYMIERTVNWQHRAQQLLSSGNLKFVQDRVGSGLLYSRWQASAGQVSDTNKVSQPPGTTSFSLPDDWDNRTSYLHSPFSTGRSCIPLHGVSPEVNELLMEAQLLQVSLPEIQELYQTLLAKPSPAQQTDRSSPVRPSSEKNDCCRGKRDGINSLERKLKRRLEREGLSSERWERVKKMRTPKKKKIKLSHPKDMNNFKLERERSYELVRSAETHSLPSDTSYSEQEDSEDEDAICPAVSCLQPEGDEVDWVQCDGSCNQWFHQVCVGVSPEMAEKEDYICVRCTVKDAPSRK
Sequence of N-terminal Xaa-Pro-Lys N-methyltransferase 1 (Homo sapiens) (Q9BV86 whole entry, looked up): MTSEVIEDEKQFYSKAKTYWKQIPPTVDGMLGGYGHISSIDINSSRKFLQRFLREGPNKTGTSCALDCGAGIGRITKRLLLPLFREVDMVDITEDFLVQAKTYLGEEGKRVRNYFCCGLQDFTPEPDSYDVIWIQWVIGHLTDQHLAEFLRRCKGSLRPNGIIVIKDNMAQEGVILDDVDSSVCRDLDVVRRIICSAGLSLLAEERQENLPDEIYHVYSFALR

In the case of `CO[C@H]1C=CC=C(C)C(=O)NC2=CC(=O)C(NCCN(C)C)=C(C[C@@H](C)C[C@H](OC)[C@@H](O)[C@@H](C)C=C(C)[C@@H]1OC(N)=O)C2=O`, the Potency in test [1] is 7.37 µM (active); in test [3] it was 1.85 µM (active); in test [4], 3.29 µM (active). For the same compound, the Potency entry in test [2] and in test [5] was “inactive” throughout.

With `CC(=O)Oc1cc2c(s1)CCN(C(C(=O)C1CC1)c1ccccc1F)C2` (stereo unspecified), the Potency was 14.7 µM (active) in test [1] and 2.93 µM (active) in [4]. For the same compound, the Potency result in test [3], in test [5], in test [6] and in test [7] was “inactive” in each case.

For the compound `O=C(O)c1ccc(-c2c[nH]c3ncc(-c4ccccc4)cc23)cc1C1CCCC1`, the Potency result in test [1], in [2], in test [3], in test [4], in test [5] and in [7] was “inactive” throughout.

In the case of `COc1cc2nc(-c3ccc(N4CCN(C)CC4)cc3)nc(NCCN3CCOCC3)c2cc1OC`, the Potency was 0.414 µM (active) in [1]; 0.208 µM (active) in test [2]; 0.293 µM (active) in test [3]; 0.117 µM (active) in test [5]; 4.69 µM (active) in test [6]. The Potency entry in test [8] and in test [9] was “inactive” throughout.

On to `CC=C(C)C(=O)O[C@H]1C(C)=C[C@]23C(=O)[C@@H](C=C(CO)[C@@H](O)[C@]12O)[C@H]1[C@@H](C[C@H]3C)C1(C)C`, for which the Potency in test [1] is 13.1 µM (active). In addition, the Potency result in [2], in test [3], in test [6] and in test [7] was “inactive” throughout.

Take `COc1ccc2c(Oc3ccc(NC(=O)c4c(C)n(CC(C)(C)O)n(-c5ccccc5)c4=O)cc3F)ccnc2c1`: the Potency in test [1] was 23.3 µM (active). Further, the Potency entry in test [2], in [7], in [8] and in test [9] was “inactive” each time.

With `O=C1c2ccccc2-[n+]2ccc3c([nH]c4ccccc43)c21`, the Potency in test [1] is 2.08 µM (active); in [2] it was 1.65 µM (active); in [3] it was 2.33 µM (active); in [4], 2.93 µM (active); in test [5], 1.65 µM (active). Further, the Potency result in [6] and in test [7] was “inactive” in each case.

As to `CN(C)C1CCN(C(=O)c2ccc(NC(=O)Nc3nc(N4CCOCC4)nc(N4CCOCC4)n3)cc2)CC1`, the Potency in [1] is 0.0827 µM (active); in [2], 0.293 µM (active); in test [3], 0.293 µM (active); in test [5] it was 0.465 µM (active); in test [6], 3.72 µM (active). Further, the Potency entry in [4], in test [7], in test [8] and in test [9] was “inactive” throughout.

Regarding `COc1cc2ncnc(Nc3ccc(F)c(Cl)c3)c2cc1OCCCN1CCOCC1`, the Potency is 26.9 µM (active) in test [1]; 1.51 µM (active) in test [2]; 38 µM (active) in test [3]; 8.51 µM (active) in [4]; 38 µM (active) in [5]; 34 µM (active) in test [6].

Turning to `Nc1ncnc2c1ncn2[C@@H]1O[C@@H](CO)[C@H](O)[C@H]1O`, the Potency entry in test [1], in [2], in [3], in [4], in [5] and in test [6] was “inactive” throughout. Further, the Potency result in [7] was “inactive”.

In the case of `OC[C@H]1O[C@@H](n2cnc3c2NC=NC[C@@H]3O)C[C@H]1O`, the Potency entry in [1], in test [2], in test [3], in [4], in test [5] and in test [6] was “inactive” in each case. Besides, in test [7], the Potency result is “inactive”.

For the compound `CC(C)n1nc(-c2ccc3oc(N)nc3c2)c2c(N)ncnc21`, the Potency in test [1] was 0.0293 µM (active); in test [2], 0.208 µM (active); in test [3], 1.65 µM (active); in [4] it was 0.293 µM (active); in test [5], 3.69 µM (active); in [6], 0.59 µM (active). Also, the Potency result in test [8] and in test [9] was “inactive” each time.

Take `CCCCCCCCCCCC1=C(O)C(=O)C=C(O)C1=O`: the Potency result in test [1], in test [2], in test [3], in test [4] and in test [7] was “inactive” each time.

As for `CCc1ccc(OCc2ccccc2C(=O)Nc2ccc3nc(C)cc(N)c3c2)cc1`, the Potency in [1] was 9.27 µM (active); in test [2] it was 8.27 µM (active); in [3], 8.27 µM (active); in test [5], 9.27 µM (active); in test [6] it was 8.33 µM (active). For the same compound, the Potency result in test [4] and in [7] was “inactive” in each case.

`COc1ccc(-c2nc(N3CCOCC3)c3sc(CN(C)c4ncc(C(=O)NO)cn4)cc3n2)cn1`: the Potency in test [1] is 0.414 µM (active); in test [2] it was 2.33 µM (active); in test [3] it was 1.17 µM (active); in test [4] it was 4.14 µM (active); in test [6], 5.9 µM (active).

`O=c1cc(-c2ccc(O)cc2)oc2cc(O)cc(O)c12`: the Potency entry in test [1], in [2], in test [6] and in [7] was “inactive” in each case. In addition, in test [10], the Potency was 89.1 µM (active). In [11], the result was inactive.

Turning to `CC[C@@H]1C=C(C)C[C@H](C)C[C@H](OC)[C@H]2O[C@@](O)(C(=O)C(=O)N3CCCC[C@@H]3C(=O)O[C@H](C(C)=C[C@@H]3CC[C@H](Cl)[C@H](OC)C3)[C@H](C)[C@@H](O)CC1=O)[C@H](C)C[C@H]2OC`, in [1], the Potency was 13.1 µM (active). Moreover, the Potency result in test [2] and in test [6] was “inactive” in each case.

As for `Cc1nnc(C(C)C)n1C1C[C@H]2CC[C@@H](C1)N2CC[C@H](NC(=O)C1CCC(F)(F)CC1)c1ccccc1` (stereo partly specified), the Potency result in test [1], in test [6] and in test [7] was “inactive” throughout. For the same compound, the results for the Potency in test [2], in test [3] and in test [4] were 7.37 µM (active), 6.57 µM (active) and 9.27 µM (active), respectively.

As to `O=C1C(Cl)=C(NCCN2CCOCC2)C(=O)c2ncccc21`, the Potency in test [1] is 1.17 µM (active); in test [2], 1.17 µM (active); in test [3] it was 3.29 µM (active); in test [4], 7.37 µM (active); in test [6] it was 7.43 µM (active). Further, the Potency entry in test [7] is “inactive”.
